In PubChem BioAssay (EPA / NIEHS):
“And” between values parts separate entries of the source, which are not always exact repeats. Equal entries are not always repeated. Records with an inconclusive call do not appear. The source made the active and inactive calls. How the source made its calls: active means hit-call score of the fitted dose curve at least 0.9, where 1 is the maximum; inconclusive means response in the unintended direction; inactive means score below 0.9.

target: Estrogen receptor (Homo sapiens) (UniProt P03372); test: OT_ER_ERaERa_1440: Odyssey Thera (OT) 24-hour HEK293T Protein-Complementation Assay for Estrogen Receptor-alpha/-alpha Homodimer (AID 2283349);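 further: hits raise fluorescence above DMSO for agonists and antagonists alike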
Sequence (P03372 whole entry, looked up, the tested form may be a part): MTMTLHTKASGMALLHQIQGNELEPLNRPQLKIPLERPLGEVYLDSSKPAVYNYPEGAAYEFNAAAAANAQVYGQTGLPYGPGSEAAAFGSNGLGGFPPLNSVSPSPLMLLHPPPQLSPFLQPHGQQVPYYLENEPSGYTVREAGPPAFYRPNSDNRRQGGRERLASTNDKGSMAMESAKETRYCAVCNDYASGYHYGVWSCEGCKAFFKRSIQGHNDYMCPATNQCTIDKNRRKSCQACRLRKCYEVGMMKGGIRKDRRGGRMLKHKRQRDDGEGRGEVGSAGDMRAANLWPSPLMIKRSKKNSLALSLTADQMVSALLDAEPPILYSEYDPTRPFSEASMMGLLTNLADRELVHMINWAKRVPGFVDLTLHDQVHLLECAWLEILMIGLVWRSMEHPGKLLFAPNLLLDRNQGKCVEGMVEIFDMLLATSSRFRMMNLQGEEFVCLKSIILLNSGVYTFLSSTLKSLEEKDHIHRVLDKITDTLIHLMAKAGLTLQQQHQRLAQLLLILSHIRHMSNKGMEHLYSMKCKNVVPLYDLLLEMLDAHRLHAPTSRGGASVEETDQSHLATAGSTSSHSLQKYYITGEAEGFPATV
Outline: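 Cells (HEK293T) carrying the fragment-tagged ERα LBD (aa 310-547) pair are treated with chemical for 24 hours. Nuclear and/or cytoplasmic fluorescence is then quantified on a laser scanning cytometer. Activity is scored as signal gain against DMSO.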

Row | Structure (SMILES) | outcome | AC50
1 | COP(=O)(OC)OC | inactive | 
2 | CC(C#N)CCC#N (centres undefined) | inactive | 
3 | Cl/C=C/Cl | inactive | 
4 | COc1ccc(C=O)cc1OC | inactive | 
5 | OCC(O)CCl (centres undefined) | inactive | 
6 | ClC1(Cl)C2(Cl)C3(Cl)C4(Cl)C(Cl)(Cl)C5(Cl)C3(Cl)C1(Cl)C5(Cl)C24Cl (centres undefined) | inactive | 
7 | OCc1ccco1 | inactive | 
8 | CC(C)c1cccc(C(C)C)c1O | inactive | 
9 | CC(=O)C=C(C)C |  | 26.6 µM (active)
10 | N#CN=C(N)N | inactive | 
11 | COc1ccc(C=O)cc1 | inactive | 
12 | C=C(C)C#N | inactive | 
13 | ClC(Cl)=C(Cl)C(Cl)=C(Cl)Cl | inactive | 
14 | C=CC#N | inactive | 
15 | O=C/C=C/c1ccccc1 | inactive | 
16 | [O-][Cl+2]([O-])O | inactive | 
17 | c1cc[c]([Hg][c]2ccccc2)cc1 | inactive | 
18 | CC(=O)c1cc(C(C)(C)C)cc2c1CCC2(C)C | inactive | 
19 | O=C1C(Cl)=C(Cl)C(=O)c2ccccc21 |  | 11.9 µM (active)
20 | Clc1nc(Cl)nc(Cl)n1 | inactive | 
21 | CCCCCCCCSC(=O)Oc1cc(Cl)nnc1-c1ccccc1 | inactive | 
22 | CC1(C)Cc2cccc(O)c2O1 | inactive | 
23 | CNC | inactive | 
24 | O=[N+]([O-])c1ccc(O)c([N+](=O)[O-])c1 | inactive | 
25 | Cc1ccc2ccccc2c1C | inactive | 

target: Estrogen receptor (Homo sapiens) (UniProt P03372); test: OT_ER_ERaERa_0480: Odyssey Thera (OT) 8-hour HEK293T Protein-Complementation Assay for Estrogen Receptor-alpha/-alpha Homodimer (AID 2283351);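 further: rise in fluorescence from reassembled reporter fragments on ERα LBD homodimer in nucleus or whole cell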
Outline: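 Cells were treated for 8 hours, then imaged on a laser scanning plate cytometer. Complementation of reporter fragments fused to the human ERα ligand-binding domain (residues 310-547) in HEK293T gave fluorescence, and gain of signal over vehicle was fitted.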

Row | Structure (SMILES) | outcome | AC50
26 | COP(=O)(OC)OC | inactive | 
27 | CC(C#N)CCC#N (centres undefined) | inactive | 
28 | Cl/C=C/Cl | inactive | 
29 | COc1ccc(C=O)cc1OC | inactive | 
30 | OCC(O)CCl (centres undefined) | inactive | 
31 | ClC1(Cl)C2(Cl)C3(Cl)C4(Cl)C(Cl)(Cl)C5(Cl)C3(Cl)C1(Cl)C5(Cl)C24Cl (centres undefined) | inactive | 
32 | OCc1ccco1 | inactive | 
33 | CC(C)c1cccc(C(C)C)c1O | inactive | 
34 | CC(=O)C=C(C)C | inactive | 
35 | N#CN=C(N)N | inactive | 
36 | COc1ccc(C=O)cc1 | inactive | 
37 | C=C(C)C#N | inactive | 
38 | ClC(Cl)=C(Cl)C(Cl)=C(Cl)Cl | inactive | 
39 | C=CC#N | inactive | 
40 | O=C/C=C/c1ccccc1 | inactive | 
41 | [O-][Cl+2]([O-])O | inactive | 
42 | c1cc[c]([Hg][c]2ccccc2)cc1 | inactive | 
43 | CC(=O)c1cc(C(C)(C)C)cc2c1CCC2(C)C | inactive | 
44 | O=C1C(Cl)=C(Cl)C(=O)c2ccccc21 |  | 11.9 µM (active)
45 | Clc1nc(Cl)nc(Cl)n1 | inactive | 
46 | CCCCCCCCSC(=O)Oc1cc(Cl)nnc1-c1ccccc1 | inactive | 
47 | CC1(C)Cc2cccc(O)c2O1 | inactive | 
48 | CNC | inactive | 
49 | O=[N+]([O-])c1ccc(O)c([N+](=O)[O-])c1 | inactive | 
50 | Cc1ccc2ccccc2c1C | inactive | 

target: T1, Estrogen receptor (Homo sapiens) + Estrogen receptor beta (Homo sapiens) (UniProt P03372+Q92731); test: OT_ER_ERaERb_0480: Odyssey Thera (OT) 8-hour HEK293T Protein-Complementation Assay for Estrogen Receptor-alpha/-beta Heterodimer (AID 2283352)
T1 sequence (P03372 whole entry, looked up, the tested form may be a part): as above
T1 sequence (Q92731 whole entry, looked up, the tested form may be a part): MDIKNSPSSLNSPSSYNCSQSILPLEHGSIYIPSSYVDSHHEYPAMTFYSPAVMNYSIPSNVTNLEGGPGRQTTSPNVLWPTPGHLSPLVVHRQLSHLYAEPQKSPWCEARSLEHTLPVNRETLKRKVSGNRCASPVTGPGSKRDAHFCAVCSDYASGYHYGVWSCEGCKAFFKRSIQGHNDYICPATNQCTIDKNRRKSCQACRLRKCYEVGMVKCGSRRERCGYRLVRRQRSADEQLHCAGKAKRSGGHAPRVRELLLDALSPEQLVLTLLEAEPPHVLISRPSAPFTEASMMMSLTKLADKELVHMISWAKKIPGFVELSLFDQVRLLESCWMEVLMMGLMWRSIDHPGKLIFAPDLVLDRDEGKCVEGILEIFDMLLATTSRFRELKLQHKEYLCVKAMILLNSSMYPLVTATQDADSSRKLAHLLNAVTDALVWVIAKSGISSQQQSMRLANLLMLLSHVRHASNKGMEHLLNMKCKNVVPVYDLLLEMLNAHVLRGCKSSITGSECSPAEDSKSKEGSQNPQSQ
Outline: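 Fluorescence increase from reconstituted reporter fragments, quantified by laser scanning cytometer, reflects ER-alpha/ER-beta heterodimer formation in human HEK293T cells. Exposure 8 h; positive-direction fitting against DMSO vehicle.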

Row | Structure (SMILES) | outcome
51 | CC(C#N)CCC#N (centres undefined) | inactive
52 | OCc1ccco1 | inactive
53 | CC(C)c1cccc(C(C)C)c1O | inactive
54 | N#CN=C(N)N | inactive
55 | C=C(C)C#N | inactive
56 | C=CC#N | inactive
57 | [O-][Cl+2]([O-])O | inactive
58 | CC1(C)Cc2cccc(O)c2O1 | inactive
59 | O=[N+]([O-])c1ccc(O)c([N+](=O)[O-])c1 | inactive
60 | Cc1ccc2ccccc2c1C | inactive

target: Androgen Receptor/SRC-1 Co-activator, AR (gene 367) (UniProt P10275); test: OT_AR_ARSRC1_0960: Odyssey Thera (OT) 16-hour HEK293T Protein-Complementation Assay for Androgen Receptor/SRC-1 Co-activator (AID 2283353);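 further: actives raise the signal above DMSO so potency reflects increased AR and SRC-1 complex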
Sequence (P10275 whole entry, looked up, the tested form may be a part): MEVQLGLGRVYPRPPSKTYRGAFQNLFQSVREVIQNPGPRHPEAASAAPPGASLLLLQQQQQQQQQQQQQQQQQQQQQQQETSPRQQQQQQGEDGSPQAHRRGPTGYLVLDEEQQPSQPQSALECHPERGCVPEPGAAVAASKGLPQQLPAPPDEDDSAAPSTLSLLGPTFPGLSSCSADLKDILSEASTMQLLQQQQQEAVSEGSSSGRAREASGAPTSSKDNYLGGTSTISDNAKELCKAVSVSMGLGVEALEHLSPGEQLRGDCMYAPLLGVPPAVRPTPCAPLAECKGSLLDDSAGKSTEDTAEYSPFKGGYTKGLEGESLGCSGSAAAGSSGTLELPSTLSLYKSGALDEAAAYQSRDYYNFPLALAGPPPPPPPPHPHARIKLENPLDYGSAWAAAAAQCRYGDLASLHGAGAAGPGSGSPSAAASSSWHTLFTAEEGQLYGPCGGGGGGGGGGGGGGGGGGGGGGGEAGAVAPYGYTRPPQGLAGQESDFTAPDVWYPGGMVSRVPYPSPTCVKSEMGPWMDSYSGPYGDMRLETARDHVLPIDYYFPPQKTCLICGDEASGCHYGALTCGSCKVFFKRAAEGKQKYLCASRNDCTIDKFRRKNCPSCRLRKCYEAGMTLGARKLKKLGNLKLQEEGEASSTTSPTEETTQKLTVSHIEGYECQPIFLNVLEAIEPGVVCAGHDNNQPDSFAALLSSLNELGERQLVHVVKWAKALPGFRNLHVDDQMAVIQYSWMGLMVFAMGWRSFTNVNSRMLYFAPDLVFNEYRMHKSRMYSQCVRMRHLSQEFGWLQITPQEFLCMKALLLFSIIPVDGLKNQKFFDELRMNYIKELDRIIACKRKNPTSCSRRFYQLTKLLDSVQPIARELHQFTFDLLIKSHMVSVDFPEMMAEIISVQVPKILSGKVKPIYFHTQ
Outline: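 Stable HEK293T line carries AR and SRC-1 each linked to a Venus fragment; chemicals are applied for 16 h, cells imaged at two wavelengths, and the 488 nm nucleus/cytoplasm ratio is taken as the signal, rising relative to DMSO.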

Row | Structure (SMILES) | outcome | AC50
61 | COP(=O)(OC)OC | inactive | 
62 | ClC1(Cl)C2(Cl)C3(Cl)C4(Cl)C(Cl)(Cl)C5(Cl)C3(Cl)C1(Cl)C5(Cl)C24Cl (centres undefined) | inactive | 
63 | CC(C)c1cccc(C(C)C)c1O | inactive | 
64 | O=c1[nH]c(=O)[nH]c(=O)[nH]1 | inactive | 
65 | c1cc[c]([Hg][c]2ccccc2)cc1 |  | 41.9 µM (active)
66 | O=[N+]([O-])c1ccc(O)c([N+](=O)[O-])c1 | inactive | 
67 | Cc1ccc2ccccc2c1C | inactive | 

target: T1, Estrogen receptor (Homo sapiens) + Estrogen receptor beta (Homo sapiens); test: OT_ER_ERaERb_1440: Odyssey Thera (OT) 24-hour HEK293T Protein-Complementation Assay for Estrogen Receptor-alpha/-beta Homodimer (AID 2283356);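 further: heteromer of ER alpha and ER beta binding domains; hits raise reporter fluorescence and both agonists and antagonists give an increase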
Outline: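 Fragment complementation between ER alpha (310-547) and ER beta (263-489) ligand-binding domains in HEK293T cells; signal read 24 h post-dosing by laser scanning cytometer. Gain of fluorescence relative to DMSO fitted.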

Row | Structure (SMILES) | outcome
68 | CC(C#N)CCC#N (centres undefined) | inactive
69 | COc1ccc(C=O)cc1OC | inactive
70 | OCc1ccco1 | inactive
71 | CC(C)c1cccc(C(C)C)c1O | inactive
72 | N#CN=C(N)N | inactive
73 | C=C(C)C#N | inactive
74 | C=CC#N | inactive
75 | [O-][Cl+2]([O-])O | inactive
76 | c1cc[c]([Hg][c]2ccccc2)cc1 | inactive
77 | CC1(C)Cc2cccc(O)c2O1 | inactive
78 | O=[N+]([O-])c1ccc(O)c([N+](=O)[O-])c1 | inactive
79 | Cc1ccc2ccccc2c1C | inactive

target: Estrogen receptor beta (Homo sapiens) (UniProt Q92731); test: OT_ER_ERbERb_0480: Odyssey Thera (OT) 8-hour HEK293T Protein-Complementation Assay for Estrogen Receptor-beta/-beta Homodimer (AID 2283357);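 further: active means signal gain over DMSO baseline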
Sequence (Q92731 whole entry, looked up, the tested form may be a part): as the sequence (Q92731 whole entry, looked up, the tested form may be a part) above
Outline: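 Homodimerization of ER-beta LBD measured by protein-fragment complementation in HEK293T; 8 h dosing; fixed, Draq5 counterstain; fluorescence intensity gain over DMSO baseline, positive fitting direction; laser scanning cytometry.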

Row | Structure (SMILES) | outcome | AC50
80 | CC(C#N)CCC#N (centres undefined) | inactive | 
81 | COc1ccc(C=O)cc1OC | inactive | 
82 | OCc1ccco1 | inactive | 
83 | CC(C)c1cccc(C(C)C)c1O | inactive | 
84 | N#CN=C(N)N | inactive | 
85 | Oc1cccc2cccnc12 | inactive | 
86 | O=C(O)C(F)(F)C(F)(F)C(F)(F)C(F)(F)C(F)(F)C(F)(F)F | inactive | 
87 | C=C(C)C#N | inactive | 
88 | CC(C)(C)CC(C)(C)c1ccc(O)cc1 |  | 817 nM (active) and 676 nM (active) and 702 nM (active)
89 | C=CC#N | inactive | 
90 | C=CCc1ccc(OC)cc1 | inactive | 
91 | O=c1[nH]c(=O)[nH]c(=O)[nH]1 | inactive | 
92 | CCCCCCCCc1ccc(O)cc1 |  | 12.2 µM (active)
93 | CC1(C)Cc2cccc(O)c2O1 | inactive | 
94 | Cc1ccc2ccccc2c1C | inactive | 

target: human Peroxisome Proliferator-activated Receptor alpha (PPARa), PPARA (gene 5465) (UniProt Q07869); test: NVS_NR_hPPARa: NovaScreen (NVS) Nuclear Receptor Binding Assay for human Peroxisome Proliferator-activated Receptor alpha (PPARa) (AID 2283359);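 further: activity means loss of TR-FRET signal versus DMSO baseline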
Sequence (Q07869 whole entry, looked up): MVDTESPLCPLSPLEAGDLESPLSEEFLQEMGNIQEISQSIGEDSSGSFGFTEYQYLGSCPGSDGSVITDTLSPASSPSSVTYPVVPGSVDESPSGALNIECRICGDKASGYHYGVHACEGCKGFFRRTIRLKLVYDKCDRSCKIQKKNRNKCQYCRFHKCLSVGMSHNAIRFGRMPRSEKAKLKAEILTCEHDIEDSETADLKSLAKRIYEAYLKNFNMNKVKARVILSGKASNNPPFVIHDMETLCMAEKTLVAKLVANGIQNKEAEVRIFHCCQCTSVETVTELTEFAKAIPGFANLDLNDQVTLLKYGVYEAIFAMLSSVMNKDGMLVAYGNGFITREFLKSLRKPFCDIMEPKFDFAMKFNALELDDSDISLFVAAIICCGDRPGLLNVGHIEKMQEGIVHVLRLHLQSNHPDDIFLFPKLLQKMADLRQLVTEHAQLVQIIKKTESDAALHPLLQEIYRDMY
Outline: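 TR-FRET signal measured at 1 h post-dosing; loss-of-signal versus DMSO negative control taken as activity. Extracted gene-protein, cell-free format. Initial single-point duplicates at 25 uM, then concentration-response retests.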

Row | Structure (SMILES) | outcome
95 | CC(=O)C=C(C)C | inactive
96 | O=C(O)C(F)(F)C(F)(F)C(F)(F)C(F)(F)C(F)(F)C(F)(F)F | inactive
97 | C=CCc1ccc(OC)cc1 | inactive
98 | CCCCCCCCc1ccc(O)cc1 | inactive
99 | CCCCCCCCSC(=O)Oc1cc(Cl)nnc1-c1ccccc1 | inactive
